Assay [1] in a line: qHTS assay to identify small molecule antagonists of the vitamin D receptor (VDR) signaling pathway - cell viability counter screen (AID 743225). Note: % is set by controls: 0 for no effect and ±100 for the full control effect; nearly all actives have a fitted effect of over 50% in size. Put shortly:
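Same-well multiplex: following 16 h treatment of HEK 293T cells carrying a UAS-driven beta-lactamase reporter with compound and agonist (3 nM final), and a 2 h FRET substrate step, CellTiter-Glo was added and luminescence read after 30 min.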
In general terms: qHTS replaces the single test concentration by a dilution series.

Assay [2] is described as follows: qHTS assay to identify small molecule agonists of the NFkB signaling pathway - cell viability counter screen (AID 1159515; calls by dose curve; note: series mostly up to about 61 µM; % is set by controls: 0 for no effect and ±100 for the full control effect; nearly all actives have a fitted effect of over 55% in size). Put shortly: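 5 hr compound treatment of NFkB-bla ME-180 cells (2,000/well, seeded overnight beforehand), followed by reporter substrate for 1.5 hr. CellTiter-Glo added afterward; luminescence after 30 min RT.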
Assay [3] is described as follows: qHTS assay to identify small molecule agonists of the endoplasmic reticulum stress response signaling pathway (AID 1159516; active = well fitted activation curve with a large enough effect in the signal ratio in the repeat runs, not every such curve was filed as active; the % refers to the signal ratio; note: % is set by controls: 0 for no effect and ±100 for the full control effect). Put shortly: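 Reporter HeLa cells (ESRE-beta-lactamase) underwent 5 hr compound incubation at 37 C and 5% CO2 in quantitative HTS format. Detection followed 2 hr of FRET substrate loading at room temperature.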
Assay [4] in a line: qHTS assay to identify small molecule agonists of the endoplasmic reticulum stress response signaling pathway - cell viability counter screen (AID 1159517; calls by dose curve; note: series mostly up to about 61 µM; % is set by controls: 0 for no effect and ±100 for the full control effect; nearly all actives have a fitted effect of over 50% in size). The method in brief: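 HeLa cells carrying an ESRE-driven beta-lactamase reporter receive compound for 5 hr at 37 C. Cell viability is then gauged with CellTiter-Glo by luminescence, 30 min at room temperature.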
Assay [5] in a line: qHTS assay to identify small molecule antagonists of the retinoid-related orphan receptor gamma (ROR-gamma) signaling pathway - cell viability counter screen (AID 1159520). Note: % is set by controls: 0 for no effect and ±100 for the full control effect; nearly all actives have a fitted effect of over 50% in size. The method in brief:
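Cytotoxicity was read from cellular ATP (CellTiter-Glo luminescence) after 16 hr at 37 C with 1 uM doxycycline induction. The inducer was added 2 hr after compound transfer to Tet-on ROR gamma CHO cells.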

For assay [6], the target named is Nuclear receptor ROR-gamma (Homo sapiens) (UniProt P51449). The assay is described as follows: qHTS assay to identify small molecule antagonists of the retinoid-related orphan receptor gamma (ROR-gamma) signaling pathway (AID 1159521; note: top concentration of the series differs between compounds; % is set by controls: 0 for no effect and ±100 for the full control effect; nearly all actives have a fitted effect of over 50% in size). The method in brief: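 Inducible-expression reporter assay: doxycycline (1 uM final) switched on RORγ in CHO cells bearing a ROR response element-luciferase construct, with test compounds present from 2 h beforehand. Decreased luminescence after 16 h defined antagonist activity.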

Assay [7] is described as follows: qHTS assay to identify small molecule agonists of the AP-1 signaling pathway - cell viability counter screen (AID 1159525; calls by dose curve; note: nearly all actives have a fitted effect of over 55% in size). The method in brief:
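Luminescent ATP readout (Cell Titer Glo, 30 min RT), normalised to DMSO and tetra n-octyl ammonium bromide controls. Cells were ME-180 AP-1-bla in 0.5% dialyzed FBS Opti-MEM, with a 5 h, 37 °C compound exposure.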

Assay [8] in a line: qHTS assay to identify small molecule agonists of the AP-1 signaling pathway (AID 1159526; calls by dose curve; note: % is set by controls: 0 for no effect and ±100 for the full control effect).
The target of assay [9] is Retinoic acid receptor RXR-alpha (Homo sapiens) (UniProt P19793). In words: qHTS assay to identify small molecule agonists of the RXR signaling pathway (AID 1159527; calls by dose curve; note: % is set by controls: 0 for no effect and ±100 for the full control effect; nearly all actives have a fitted effect of over 35% in size). Put shortly: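 Compounds in DMSO were added to RXR-alpha-UAS-bla HEK 293T cells kept in 2% charcoal-stripped serum, and incubated 16 hr at 37 C with 5% CO2. Reporter signal came from a 2 hr B/G FRET substrate step.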
Retinoic acid receptor RXR-alpha (Homo sapiens), sequence (P19793 whole entry, looked up): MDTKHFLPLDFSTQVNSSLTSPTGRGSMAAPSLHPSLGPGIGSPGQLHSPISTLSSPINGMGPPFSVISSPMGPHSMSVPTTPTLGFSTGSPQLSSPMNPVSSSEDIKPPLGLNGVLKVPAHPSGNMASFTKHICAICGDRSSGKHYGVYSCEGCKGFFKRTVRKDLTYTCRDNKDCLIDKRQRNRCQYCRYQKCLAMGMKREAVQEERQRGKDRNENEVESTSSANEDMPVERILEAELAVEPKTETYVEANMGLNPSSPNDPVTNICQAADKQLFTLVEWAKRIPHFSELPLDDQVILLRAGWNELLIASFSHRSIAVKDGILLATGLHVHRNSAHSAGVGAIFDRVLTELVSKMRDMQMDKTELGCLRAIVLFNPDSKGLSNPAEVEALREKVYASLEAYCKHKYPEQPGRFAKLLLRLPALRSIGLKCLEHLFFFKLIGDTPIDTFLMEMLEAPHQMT

Assay [10] can be described thus: qHTS assay to identify small molecule agonists of the RXR signaling pathway - cell viability counter screen (AID 1159529). Put shortly: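 Counter screen: CellTiter-Glo luminescence. Cells: RXR-alpha-UAS-bla HEK 293T. Medium: 2% charcoal-stripped FBS. Treatment: 16 h, 37 C. Reagent incubation: 30 min, RT.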
A short description of assay [11]: qHTS assay to identify small molecule antagonists of the retinoid acid receptor (RAR) signaling pathway - cell viability counter screen (AID 1159551). Note: % is set by controls: 0 for no effect and ±100 for the full control effect; nearly all actives have a fitted effect of over 35% in size. Put shortly:
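Seed C3RL4 cells; next day add compound, then retinol to 1 uM final; incubate 6 h at 37 C; add CellTiter-Glo; read luminescence after 30 min at RT.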

Assay [12] is described as follows: qHTS assay to identify small molecule antagonists of the retinoic acid receptor (RAR) signaling pathway (AID 1159552). Put shortly: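 Antagonism of retinol-induced RARE reporter activity was measured in C3RL4 cells. Exposure to compounds and 1 uM final retinol lasted 6 hr at 37 C, with luminescence as endpoint.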
A short description of assay [13]: qHTS assay to identify small molecule agonists of the retinoic acid receptor (RAR) signaling pathway (AID 1159553). For activation: % is set by controls: 0 for no effect and ±100 for the full control effect. Note: potency is the fitted concentration of half-maximal effect. The method in brief:
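Activation of retinol signaling was monitored via a RARE luciferase reporter in C3RL4 cells. After 6 hr compound treatment at 37 C, detection reagent was added for 30 min at room temperature before luminescence reading.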

A short description of assay [14]: qHTS assay to identify small molecule antagonists of the estrogen related receptor (ERR) signaling pathway from Tox21 library - cell viability counter screen (AID 1224834). Note: % is set by controls: 0 for no effect and ±100 for the full control effect; nearly all actives have a fitted effect of over 30% in size. Put shortly: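 CellTiter-Fluor fluorescence measured; ERR cells; 17.5 h compound incubation at 37 C; 30 min reagent step.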
The target of assay [15] is Luciferin 4-monooxygenase (Photinus pyralis) (UniProt P08659). In words: qHTS assay to identify small molecule inhibitors of firefly luciferase (AID 1224835). For activity change, negative = inhibition: series mostly up to about 120 µM; % is set by controls: 0 for no effect and ±100 for the full control effect. Note: nearly all actives have a fitted effect of over 25% in size. Note: potency is the fitted concentration of half-maximal effect. Put shortly:
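Inhibition of purified Photinus luciferase is measured by luminescence. Substrate levels (D-luciferin, ATP) sit at their KM values. Each compound is tested in a concentration series.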

Assay [16] can be described thus: qHTS assay to identify small molecule agonists of the constitutive androstane receptor (CAR) signaling pathway - cell viability counter screen (AID 1224836). Note: series mostly up to about 92 µM; % is set by controls: 0 for no effect and ±100 for the full control effect; nearly all actives have a fitted effect of over 45% in size. Put shortly: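 Double-stable HepG2 hepatoma cells (hCAR plus CYP2B6-2.2kb) are treated for 23 h at 37 C with test compounds in 15-point concentration series. PK11195 at 0.75 uM final is co-added. Cell viability is quantified by CellTiter-Fluor.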

A short description of assay [17]: qHTS assay to identify small molecule antagonists of the constitutive androstane receptor (CAR) signaling pathway - cell viability counter screen (AID 1224837). Note: series mostly up to about 92 µM; % is set by controls: 0 for no effect and ±100 for the full control effect; nearly all actives have a fitted effect of over 45% in size. Put shortly: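 Using CellTiter-Fluor, viability is scored in HepG2 cells stably carrying hCAR and a 2.2kb CYP2B6 reporter after 23 hr compound exposure across 15 concentrations, with CITCO present at 50 nM.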

The target in assay [18] is Nuclear receptor subfamily 1 group I member 3 (Homo sapiens) (UniProt Q14994). The assay is described as follows: qHTS assay to identify small molecule antagonists of the constitutive androstane receptor (CAR) signaling pathway (AID 1224838).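 Note: HepG2 cells stably expressing hCAR with CYP2B6 luciferase reporter stimulated by CITCO; % is set by controls: 0 for no effect and ±100 for the full control effect; nearly all actives have a fitted effect of over 40% in size.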 Put shortly:
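Reporter luminescence was quantified after 24 h exposure of hCAR/CYP2B6-2.2kb double-stable HepG2 cells to compounds at 15 concentrations in the presence of 50 nM CITCO final.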

Assay [19] shares this target. In words: qHTS assay to identify small molecule agonists of the constitutive androstane receptor (CAR) signaling pathway (AID 1224839). Note: series mostly up to about 92 µM; % is set by controls: 0 for no effect and ±100 for the full control effect; nearly all actives have a fitted effect of over 15% in size. The method in brief: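 Readout: firefly luciferase luminescence via ONE-Glo. System: HepG2 double-stable for hCAR and CYP2B6-2.2kb. Conditions: 15-point compound titration, PK11195 at 0.75 uM final, 24 h incubation.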
Assay [20] can be described thus: qHTS assay to identify small molecule antagonists of the estrogen related receptor signaling pathway with the pleiotropic PPARgamma coactivator (PGC) from Tox21 10K library - cell viability counter screen (AID 1224840; active = well fitted cell-killing curve with a large enough effect in the repeat runs, not every such curve was filed as active; note: % is set by controls: 0 for no effect and ±100 for the full control effect; nearly all actives have a fitted effect of over 40% in size). The method in brief: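 Here the PGC/ERR cells serve as a cytotoxicity control: they are exposed to compounds for 17.5 hours at 37 C, and live-cell signal is quantified using CellTiter-Fluor fluorescence.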

The text below walks through data of PubChem BioAssay (Tox21).

The structures appear in SMILES notation. Results filed as inconclusive are left out. A number with no mark means an inactive call. The source made the active and inactive calls. Unless noted, calls come from the whole dose curve; as a rule, active = well fitted curve in the direction sought with a large enough effect in the repeat runs; inconclusive = weak or mixed curves; inactive = no such curve, though single readings can be large; an effect the other way counts as inactive or inconclusive.

Luciferin 4-monooxygenase (Photinus pyralis), sequence (P08659 whole entry, looked up): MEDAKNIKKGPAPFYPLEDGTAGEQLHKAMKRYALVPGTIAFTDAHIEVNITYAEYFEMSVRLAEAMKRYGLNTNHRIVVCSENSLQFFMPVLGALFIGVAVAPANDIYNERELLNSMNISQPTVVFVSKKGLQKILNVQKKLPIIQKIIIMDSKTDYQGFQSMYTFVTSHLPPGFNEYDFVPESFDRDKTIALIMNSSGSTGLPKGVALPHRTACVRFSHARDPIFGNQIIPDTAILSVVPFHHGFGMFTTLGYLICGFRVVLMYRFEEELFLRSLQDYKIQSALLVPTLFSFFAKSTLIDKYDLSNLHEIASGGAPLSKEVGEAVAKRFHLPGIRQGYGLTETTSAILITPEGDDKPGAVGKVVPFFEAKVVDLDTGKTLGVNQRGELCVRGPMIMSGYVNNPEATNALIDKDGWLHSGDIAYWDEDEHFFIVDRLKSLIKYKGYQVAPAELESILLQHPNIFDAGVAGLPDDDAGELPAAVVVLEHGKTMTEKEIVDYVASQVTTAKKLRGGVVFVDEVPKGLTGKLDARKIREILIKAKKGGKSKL
Nuclear receptor subfamily 1 group I member 3 (Homo sapiens), sequence (Q14994 whole entry, looked up): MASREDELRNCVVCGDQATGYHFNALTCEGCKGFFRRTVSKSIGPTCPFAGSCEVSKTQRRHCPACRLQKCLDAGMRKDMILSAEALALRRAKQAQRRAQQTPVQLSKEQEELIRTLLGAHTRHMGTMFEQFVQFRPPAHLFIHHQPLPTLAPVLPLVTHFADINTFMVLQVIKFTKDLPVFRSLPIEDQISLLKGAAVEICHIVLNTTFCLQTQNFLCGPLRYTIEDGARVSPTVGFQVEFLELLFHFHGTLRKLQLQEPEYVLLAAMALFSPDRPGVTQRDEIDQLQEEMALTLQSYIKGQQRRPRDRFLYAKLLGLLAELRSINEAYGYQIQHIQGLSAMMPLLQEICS

With `CCCCCCCCCCCCCCCC(=O)OC`, the call in [1], in assay [2] and in [4] was inactive. For the same molecule, the Potency result in assay [3] and in assay [13] was “inactive” throughout. In addition, in assay [5], the activity, negative = cytotoxicity was 1.29% [at 19 µM]. The activity change, negative = inhibition in assay [6] is 7.03% [at 19 µM]; in assay [15], 0.26% [at 23.6 µM]. The viability change, negative = cytotoxic in assay [7] is -12.9% [at 15.8 µM]; in [14], 2.97% [at 19 µM]; in assay [16] it was -0.61% [at 19 µM]; in [20], 5.32% [at 19 µM]. Moreover, the activation was 17.1% [at 15.8 µM] in [8], -1.09% [at 15.8 µM] in [9] and -1.6% [at 19 µM] in assay [19]. Also, the activity change, negative = cytotoxicity is -3.67% [at 15.8 µM] in assay [10], 3.42% [at 19 µM] in [11] and -4.04% [at 19 µM] in [17]. The activity, negative = inhibition in assay [12] was -7.57% [at 19 µM]; in [18], -5.63% [at 19 µM].
As for `CN(C)CCCN(C)C`, the activity, negative = cytotoxic in [2] was 0.193% [at 6.95 µM]. For the same molecule, the activation in [3] is 3.45% [at 6.95 µM]; in [8], -5.98% [at 6.97 µM]; in assay [9] it was 4.65% [at 6.98 µM]; in assay [13], 0.0534% [at 8.36 µM]; in assay [19] it was -0.471% [at 8.39 µM]. Moreover, the activity change, negative = cytotoxicity in assay [4] is 19.8% [at 6.95 µM]; in assay [10] it was -1.24% [at 6.97 µM]; in [11] it was -1.41% [at 8.39 µM]; in assay [17], 1.66% [at 8.39 µM]. For the same molecule, the activity, negative = cytotoxicity in assay [5] is 11.1% [at 8.39 µM]. Also, the results for the activity change, negative = inhibition in assay [6] and in [15] were -7.64% [at 8.39 µM] and 2.53% [at 10.5 µM], respectively. In addition, the viability change, negative = cytotoxic in assay [7] is -0.503% [at 6.97 µM]; in assay [14], 0.808% [at 8.39 µM]; in [16], -1.97% [at 8.39 µM]; in [20], 4.04% [at 8.39 µM]. Also, the activity, negative = inhibition was 0.227% [at 8.39 µM] in assay [12] and -1.01% [at 8.39 µM] in assay [18].
With `O=CN1CCCCC1`, the call in [1], in assay [2], in [4], in assay [5], in assay [6] and in assay [7] was inactive. The molecule was classed as inactive in assay [11], in assay [12], in [14], in assay [16], in assay [17] and in assay [18]. For the same molecule, the outcome in assay [20] was inactive. Moreover, the Potency result in assay [3], in assay [8], in assay [9], in assay [10], in assay [13] and in [15] was “inactive” in each case. Also, the Potency entry in [19] was “inactive”.
`CCCCCCC(=O)c1ccccc1`: the outcome in assay [1], in assay [2], in [4], in [5], in assay [6] and in assay [7] was inactive. For the same molecule, the molecule was classed as inactive in assay [11], in assay [12], in assay [14], in assay [16], in assay [17] and in [18]. For the same molecule, the molecule was called inactive in [20]. The Potency entry in [3], in assay [8], in [9] and in assay [10] was “inactive” each time. Besides, the Potency is 54.5 µM (active) in assay [13] and 7.1 µM (active) in assay [15].
Take `C[C@@H](CN1CC(=O)NC(=O)C1)N1CC(=O)NC(=O)C1`: the molecule was classed as inactive in assay [1], in assay [2], in [4], in [5], in [6] and in assay [7]. For the same molecule, the result in assay [11], in [12], in assay [14], in assay [16], in [17] and in [18] was inactive. The molecule was called inactive in assay [20]. Besides, the Potency entry in [3], in [8], in assay [9], in assay [10], in [13] and in assay [15] was “inactive” each time. In addition, in [19], the Potency entry is “inactive”.
In the case of `CC(=O)O[C@@H]1CC2C3CCc4cc(OC(=O)c5ccccc5)ccc4C3CCC2(C)[C@H]1OC(C)=O` (stereo not given in full), the molecule was classed as inactive in [2], in [4], in [5], in [6], in assay [7] and in assay [11]. For the same molecule, the outcome in assay [12], in assay [14], in assay [16], in [17], in [18] and in assay [20] was inactive. Besides, the Potency entry in [3], in assay [8], in assay [9], in assay [10], in assay [13] and in [15] was “inactive” in each case.
In the case of `CC(C)CC(O)Cc1ccccc1` (stereo not given), the molecule was classed as inactive in [2], in assay [4], in [5], in assay [6], in [7] and in assay [11]. In addition, the molecule was classed as inactive in [12], in assay [14], in assay [16], in assay [17], in assay [18] and in [20]. For the same molecule, the Potency result in [3], in [8], in assay [9], in assay [10], in assay [13] and in assay [15] was “inactive” in each case. Besides, the Potency entry in assay [19] is “inactive”.
